High-throughput results (PubChem BioAssay)
In the library only some 2.4% were active in any assay of this set; here they are far more common.
SENP6 block: blocks the human protease SENP6. Q9GZR1. Recombinant SENP6 catalytic domain, aminoluciferin luminescence. inhibition, % at 10 µM. 330,000 compounds, 1.8% hits. AID 2599;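 active = inhibition above about 50% at the single tested dose, limit read from the data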
SENP8 block-1: SENP8 (human) protease inhibition. Q96LD8. recombinant SENP8, Nedd8 substrate fluorescence. inhibition, % at 20 µM. 360,000 compounds, 0.64% hits; in the data active = inhibition mostly above about 40%, no sharp cut-off; inactive = mostly below about 27%
Target sequence (Q96LD8 whole entry, looked up): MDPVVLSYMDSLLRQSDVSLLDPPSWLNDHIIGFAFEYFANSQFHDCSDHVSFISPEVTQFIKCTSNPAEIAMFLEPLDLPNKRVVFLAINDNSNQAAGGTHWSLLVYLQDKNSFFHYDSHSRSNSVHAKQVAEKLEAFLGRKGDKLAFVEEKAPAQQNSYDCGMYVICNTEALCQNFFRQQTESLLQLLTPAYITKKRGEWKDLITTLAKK
SENP8 block-2: inhibitors of human SENP8 protease | AID 2540 | Q96LD8 | purified SENP8, Z-RLRGG-aminoluciferin cleavage, luminescence | inhibition, % at 10 µM | 330,000 compounds, 1.2% hits; in the data active = inhibition above about 50%
Platelet DG rel: modulates dense granule release in human platelets; inhibition, %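 (compounds screened at 7.5 µM in platelet-rich plasma)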; human platelet-rich plasma, SFLLRN dense granule ATP release, luminescence; 300,000 compounds, 0.22% hits; AID 1663;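 active = mean replicate score, as percent of positive control, at or above 50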
SENP7 inh: blocks the human protease SENP7; recombinant SENP7, Z-RLRGG-aminoluciferin luminescence, 40 min; AID 434973; 330,000 compounds, 1.5% hits; inhibition, % at 5 µM;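 active = inhibition above about 50% at the single test dose, limit read from the data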
SENP8 confirm: confirmation of human SENP8 protease inhibitors. shares compounds with SENP7 inh. Recombinant SENP8, Z-RLRGG-aminoluciferin luminescence, 60 min. inhibition, % at 12.5 µM. 6,200 compounds, 40% hits. AID 488912;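 active = mean inhibition across replicates above about 50%, limit read from the data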
SENP6 confirm: human SENP6 inhibition, confirmed; shares compounds with SENP7 inh; recombinant SENP6, Z-RLRGG-aminoluciferin luminescence; inhibition, % at 12.5 µM; 6,200 compounds, 58% hits; AID 488915
SENP7 conf: confirmation of human SENP7 protease inhibitors; shares compounds with SENP7 inh; AID 488917; 6,200 compounds, 69% hits; inhibition, % at 12.5 µM; recombinant SENP7, Z-RLRGG-aminoluciferin luminescence, 40 min
Casp3 select: caspase-3 inhibition (SENP selectivity assay) | shares compounds with SENP7 inh | purified caspase-3, Z-DEVD-aminoluciferin luminescence, 60 min | inhibition, % at 12.5 µM | 6,200 compounds, 60% hits | AID 488918;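 active = mean inhibition above about 50%, limit read from the data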
Target sequence (P42574 28-227 limits assumed): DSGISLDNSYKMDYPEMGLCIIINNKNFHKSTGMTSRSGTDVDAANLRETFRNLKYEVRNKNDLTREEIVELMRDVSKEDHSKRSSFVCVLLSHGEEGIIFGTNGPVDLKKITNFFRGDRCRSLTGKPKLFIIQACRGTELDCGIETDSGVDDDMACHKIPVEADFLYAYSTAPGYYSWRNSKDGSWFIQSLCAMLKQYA
Luc interf: interferes with luciferase luminescence in SENP counter-screen; shares compounds with SENP7 inh; Pre-incubated SENP8/Z-RLRGG-aminoluciferin, luciferase luminescence interference; inhibition, % at 12.5 µM; 6,200 compounds, 39% hits; AID 488919;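 active = mean inhibition above about 50% when retested at one dose, limit read from the data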
Numbers stand for hits; i = inactive; nt = no result shown.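 Rule for the calls, unless noted: active = mean inhibition above about 50% in the one-dose retest (limit read from the data); inactive = the rest.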

SMILES	SENP6 block	SENP8 block-1	SENP8 block-2	Platelet DG rel	SENP7 inh	SENP8 confirm	SENP6 confirm	SENP7 conf	Casp3 select	Luc interf
CC(C)C[C@H](NC(=O)OC(C)(C)C)C(=O)N/N=C/c1ccc2nccnc2c1	i	i	i	i	51	i	i	i	i	i
CCN(CC)CCNC(=S)Nc1ccc(F)cc1	i	i	i	i	i	nt	nt	nt	nt	nt
COCCn1c(C)cc(C(=O)CSc2nnnn2C2CCCC2)c1C	i	i	i	nt	i	nt	nt	nt	nt	nt
Cc1csc(=NC(=O)c2ccccc2)n1C	i	i	i	i	i	nt	nt	nt	nt	nt
C=C1CCc2c([nH]c3ccc(OCC(C)C)cc23)C1=O	94.7	i	i	i	i	i	i	i	i	i
CC1=C([N+](=O)[O-])C(c2ccccc2Cl)NC(=O)N1C (centres undefined)	i	i	i	i	i	nt	nt	nt	nt	nt
C=CCNC(=O)c1cc(Cl)ccn1	i	i	i	i	89.0	i	i	i	i	i
COC(=O)c1cc(/C=C/c2ccccc2)on1	i	i	i	i	i	nt	nt	nt	nt	nt
CC1(C)S[C@@H]2[C@H](NC(=O)Cc3ccccc3)C(=O)N2[C@H]1C(=O)O	i	i	i	i	i	nt	nt	nt	nt	nt
COc1ccc(Cl)cc1NC(=S)NNC(=O)C1(C)CC1(Cl)Cl (centres undefined)	i	i	i	i	i	nt	nt	nt	nt	nt
Nc1ccc(-c2nnc(-c3ccc(N)cc3)o2)cc1	i	i	i	i	i	nt	nt	nt	nt	nt
c1ccc(-c2noc(-c3cccnc3)n2)nc1	i	i	i	i	57	51	i	78	85	58
CCN(C(=O)COC(=O)CCC(=O)c1cccs1)c1c(N)n(Cc2ccccc2)c(=O)[nH]c1=O	i	i	i	i	i	nt	nt	nt	nt	nt
O=[N+]([O-])c1ccccc1Nc1nc(-c2cccnc2)cs1	i	i	i	i	i	nt	nt	nt	nt	nt
CCc1noc(C)c1C(=O)Nc1nc2c(C)cccc2s1	i	i	i	i	i	nt	nt	nt	nt	nt
CCOc1ccc2nc(NC(=O)c3ccoc3C)sc2c1	96	i	98	69	100	99	100	103	99	81
CCN(Cc1ccccc1)c1ccc(/C=C(\C#N)c2ccccn2)cc1	i	i	i	i	i	nt	nt	nt	nt	nt
O=C(Nc1nc(-c2ccccn2)cs1)c1ccc(Cl)s1	i	i	i	i	i	nt	nt	nt	nt	nt
c1ccc(Nc2nc(-c3cccs3)cs2)nc1	92	i	94	i	83	96	97	102	88	94
O=[N+]([O-])c1cccc(/C=N/Nc2ccccn2)c1	56	i	i	i	55	i	i	74	i	i
Cn1c(-c2ccccc2)cc(=O)c2ccccc21	i	i	i	i	i	nt	nt	nt	nt	nt
COc1cccc(OCCSc2nnc3sc4ccccc4n23)c1	i	i	i	i	i	nt	nt	nt	nt	nt
O=C(Nc1ccc(-c2noc(CCc3ccccc3)n2)cc1)c1ccco1	78	i	55	i	60	68	71	90	53	i
Cc1ccc(CN=c2c([N+](=O)[O-])nn(-c3ccc4c(c3)OCCO4)n2O)cc1	59	i	i	i	i	i	i	58	i	i
CCOc1ccc([N+](=O)[O-])c(N)c1	i	i	i	i	i	nt	nt	nt	nt	nt
SMILES	SENP6 block	SENP8 block-1	SENP8 block-2	Platelet DG rel	SENP7 inh	SENP8 confirm	SENP6 confirm	SENP7 conf	Casp3 select	Luc interf
Cc1ccc(-n2ncc3c2ncn2c(C)nnc32)cc1C	53.7	i	i	nt	i	i	i	72.8	75.5	i
Cc1ccsc1C=Nc1ccc(O)cc1	68	97	i	i	i	i	i	i	i	i
Cc1ccsc1C(=O)N1CCCCCC1(C)C(=O)NCC(C)C (centres undefined)	nt	i	nt	nt	nt	nt	nt	nt	nt	nt
CCCCc1nnc(SCC(=O)NC2CCCCC2)n1C	i	i	i	i	i	nt	nt	nt	nt	nt
O=C(COC(=O)c1ccc(O)cc1)Nc1ccc2c(c1)OCCO2	i	i	i	nt	i	nt	nt	nt	nt	nt
Clc1ncccc1-c1nnn(-c2ccccc2)n1	91	i	86	i	89	88	90	99	92	88
Cc1ccc(-c2nc(-c3ccncc3)no2)c(Cl)c1	71.2	i	74.6	i	88.7	i	i	i	i	i
Cc1ccsc1/C=N/Nc1ccc(C(=O)O)cc1	97	i	96	i	99	99	100	103	98	98
NS(=O)(=O)c1ccc(NC(=O)COC(=O)c2ccc([N+](=O)[O-])s2)cc1	i	i	59	i	i	i	86	i	i	i
O=C(/C=C/c1ccccc1Br)c1ccc2c(c1)OCO2	94	i	91	i	92	72	74	64	60	54
CC(=O)c1ccc(N/C=C/C(=O)c2ccc(Br)cc2)cc1	i	i	i	i	i	nt	nt	nt	nt	nt
CCOc1ccc(OCCOC(=O)C2CCN(S(=O)(=O)c3ccc(C)c(C)c3)CC2)cc1	i	i	i	i	i	nt	nt	nt	nt	nt
COc1cc(SC)ccc1C(=O)NNC(=O)c1cc(C)oc1C	98	i	94	58	98	98	99	103	98	93
O=C(/C=C/c1ccccc1)c1ccc2c(c1)OCO2	82	i	76	i	93	i	51	i	i	90
CCC(=O)Nc1cc2nn(-c3ccc(OC)cc3)nc2cc1C	i	i	i	i	57	i	i	i	i	i
COc1ccc(C(CNC(=O)CN2C(=O)NC3(CCCC3)C2=O)N(C)C)cc1 (centres undefined)	i	i	i	i	i	nt	nt	nt	nt	nt
Cc1cccc(NC(=O)c2ccc(OC3CSC3)cc2)c1	94	i	91	i	97	66	89	99	93	61
CC(=O)Nc1cccc(-c2csc(Nc3ccccn3)n2)c1	83.9	i	78.8	i	92.0	88.1	86.8	98.3	68.0	87.6
Cc1ccc(/C=C/C(=O)O)cc1S(=O)(=O)N1CCc2ccccc2C1	i	i	i	i	i	nt	nt	nt	nt	nt
O=[N+]([O-])c1ccc2nc(-c3ccccc3)[nH]c2c1	82	i	79	i	85	i	81	95	83	82
Cc1cc(C)nc(SCc2ccc(Br)cc2)n1	i	i	i	i	59.7	i	i	i	i	i
